Assay results: PubChem BioAssay
For some assays here: Measured potencies and affinities stand elsewhere. Active and inactive are the calls of the source. Unless noted, how the calls were made is not given here.

Legend:
[1] = antimalarial activity against Dd2 strain (AID 2302;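 active means growth inhibition above 50% at the single 2 µM test dose, taken to imply half-maximal potency below 2 µM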;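 further: 0% = DMSO untreated growth and 100% = chloroquine plus artemisinin killed control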); details: P. falciparum Dd2 in RBCs, LDH growth readout, 72 h; at 2 µM; hits give high values
[2] = HepG2 cytotoxicity, primary screen, cytotoxicity control for P. falciparum antimalarial project, cell-based, ATP luminescence (AID 2303;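 active means inhibition above 50%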;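 further: 0% = DMSO wells and 100% = digitonin-killed cells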); details: HepG2 viability, 24-48 h, at 10 µM, hits give high values
[3] = molecular target: L-lactate dehydrogenase (Plasmodium falciparum (isolate CDC / Honduras)) (UniProt Q27743); experiment: PfLDH activity inhibition – cell lysate, 3D7 strain, counter-screen for P. falciparum growth inhibition project (AID 2304);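 further: 0% = vehicle and 100% = reference inhibitor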; details: P. falciparum 3D7 crude extract, LDH APAD/NBT absorbance; at 2 µM; hits give high values
Sequence of L-lactate dehydrogenase (Plasmodium falciparum (isolate CDC / Honduras)) (Q27743 whole entry, looked up): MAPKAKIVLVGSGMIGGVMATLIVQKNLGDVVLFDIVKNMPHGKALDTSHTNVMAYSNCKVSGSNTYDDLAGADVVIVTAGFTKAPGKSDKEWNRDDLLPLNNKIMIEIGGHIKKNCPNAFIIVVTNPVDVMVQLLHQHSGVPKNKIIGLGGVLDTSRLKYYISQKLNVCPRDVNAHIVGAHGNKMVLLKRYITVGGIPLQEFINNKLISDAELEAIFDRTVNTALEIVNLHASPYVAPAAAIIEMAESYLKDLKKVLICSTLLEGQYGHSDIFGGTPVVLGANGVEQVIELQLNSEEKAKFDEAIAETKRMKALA

[4] = inhibition of 3D7 malaria parasite growth – strain 3D7 (AID 2306);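 further: 0% = DMSO wells and 100% = chloroquine plus artemisinin control wells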; details: P. falciparum 3D7 erythrocytic growth, LDH absorbance, 72 h; at 2 µM; hits give high values
[5] = molecular target: Calcium-dependent protein kinase 1 (Plasmodium falciparum (isolate 3D7)) (UniProt P62344); experiment: PfCDPK1 kinase inhibitors, biochemical, TCAMS library (AID 1159585; cut-off not given, nearly all actives have IC50 up to about 0.98 µM;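 further: inhibitors leave more ATP so luminescence rises with inhibition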); details: recombinant PfCDPK1, Kinase-Glo ATP depletion luminescence
Sequence of Calcium-dependent protein kinase 1 (Plasmodium falciparum (isolate 3D7)) (P62344 whole entry, looked up): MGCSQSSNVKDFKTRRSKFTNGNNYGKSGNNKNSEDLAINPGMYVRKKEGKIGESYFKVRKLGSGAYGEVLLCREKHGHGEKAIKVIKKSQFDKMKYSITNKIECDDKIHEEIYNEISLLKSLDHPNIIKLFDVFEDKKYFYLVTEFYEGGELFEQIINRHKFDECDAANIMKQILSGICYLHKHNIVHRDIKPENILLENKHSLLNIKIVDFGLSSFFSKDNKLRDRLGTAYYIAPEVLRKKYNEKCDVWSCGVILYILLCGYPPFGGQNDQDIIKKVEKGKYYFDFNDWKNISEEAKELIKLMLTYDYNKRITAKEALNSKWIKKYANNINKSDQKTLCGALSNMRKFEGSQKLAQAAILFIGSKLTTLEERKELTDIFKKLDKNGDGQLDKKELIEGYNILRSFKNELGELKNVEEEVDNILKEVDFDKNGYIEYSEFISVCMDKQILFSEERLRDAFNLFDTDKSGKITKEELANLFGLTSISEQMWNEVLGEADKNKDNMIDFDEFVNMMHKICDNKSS

[6] = molecular target: Plasmodium falciparum protein kinase 6 (PK6, PF3D7_1337100) (UniProt Q8IDW1); experiment: PfPK6 kinase inhibitors, biochemical, TCAMS library (AID 1159586); details: recombinant PfPK6, Kinase-Glo ATP depletion luminescence
Sequence of Plasmodium falciparum protein kinase 6 (PK6, PF3D7_1337100) (Q8IDW1 1-305): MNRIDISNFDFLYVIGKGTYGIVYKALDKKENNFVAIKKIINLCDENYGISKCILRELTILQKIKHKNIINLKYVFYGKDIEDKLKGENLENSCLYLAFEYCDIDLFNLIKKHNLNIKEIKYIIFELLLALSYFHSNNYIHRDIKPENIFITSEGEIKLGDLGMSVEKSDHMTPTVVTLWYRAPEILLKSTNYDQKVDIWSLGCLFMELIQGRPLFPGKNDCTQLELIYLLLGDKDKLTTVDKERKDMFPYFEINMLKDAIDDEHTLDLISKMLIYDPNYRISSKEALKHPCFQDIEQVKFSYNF

[7] = molecular target: Protein kinase 7 (PK7), Plasmodium falciparum 3D7 (PF3D7_0213400) (UniProt Q7YTF7); experiment: inhibition of Plasmodium PK7 catalytic activity – biochemical, TCAMS antimalarial set, Kinase-Glo luminescence (AID 1159587); details: recombinant PfPK7, Kinase-Glo ATP depletion luminescence
Sequence of Protein kinase 7 (PK7), Plasmodium falciparum 3D7 (PF3D7_0213400) (Q7YTF7 1-343): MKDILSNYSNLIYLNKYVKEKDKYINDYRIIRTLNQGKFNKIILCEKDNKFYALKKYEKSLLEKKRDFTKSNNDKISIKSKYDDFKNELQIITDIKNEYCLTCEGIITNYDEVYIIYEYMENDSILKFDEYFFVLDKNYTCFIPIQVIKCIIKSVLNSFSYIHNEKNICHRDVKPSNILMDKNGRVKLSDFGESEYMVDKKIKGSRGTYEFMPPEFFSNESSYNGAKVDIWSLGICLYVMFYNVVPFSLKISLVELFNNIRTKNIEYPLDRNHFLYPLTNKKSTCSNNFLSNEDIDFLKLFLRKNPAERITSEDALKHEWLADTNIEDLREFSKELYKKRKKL

[8] = molecular target: Calcium-dependent protein kinase 4 (Plasmodium falciparum (isolate 3D7)) (UniProt Q8IBS5); experiment: PfCDPK4 kinase inhibitors, biochemical, TCAMS library (AID 1159588; cut-off not given, nearly all actives have IC50 up to about 0.91 µM); details: recombinant PfCDPK4, Kinase-Glo ATP depletion luminescence
Sequence of Calcium-dependent protein kinase 4 (Plasmodium falciparum (isolate 3D7)) (Q8IBS5 whole entry, looked up): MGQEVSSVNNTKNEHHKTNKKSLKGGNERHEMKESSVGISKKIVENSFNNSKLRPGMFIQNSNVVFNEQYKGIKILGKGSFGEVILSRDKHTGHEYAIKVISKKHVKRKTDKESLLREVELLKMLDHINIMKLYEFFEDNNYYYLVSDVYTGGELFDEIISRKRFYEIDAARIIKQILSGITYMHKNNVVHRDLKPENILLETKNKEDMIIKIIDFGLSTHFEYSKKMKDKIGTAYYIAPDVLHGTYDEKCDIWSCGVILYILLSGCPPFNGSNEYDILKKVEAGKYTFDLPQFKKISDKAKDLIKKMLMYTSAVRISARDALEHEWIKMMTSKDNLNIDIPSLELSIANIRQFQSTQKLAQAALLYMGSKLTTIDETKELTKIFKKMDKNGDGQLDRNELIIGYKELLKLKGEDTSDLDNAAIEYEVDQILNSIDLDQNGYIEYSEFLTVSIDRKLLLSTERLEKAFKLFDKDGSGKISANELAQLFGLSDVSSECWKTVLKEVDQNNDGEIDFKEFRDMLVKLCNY

CC1(C)N=C(N)N=C(N)C1c1ccc(Cl)cc1 (stereo unspecified)
inactive: growth inhibition [1] -2% | inhibition [2] 16% | inhibition [3] 1% | outcome [5] | outcome [6] | outcome [7] | outcome [8]
active: growth inhibition [4] 96%

CC(C)NCc1ccc(-c2cccc(NC(=O)c3cccc(C#N)c3)c2)cc1
inactive: inhibition [2] 9% | inhibition [3] -6% | outcome [5] | outcome [6] | outcome [7] | outcome [8]
active: growth inhibition [1] 78% | growth inhibition [4] 100%

Cc1cc(NC(=O)NCCN2CCC(NS(=O)(=O)c3cccc(Br)c3)C2)c2ccccc2n1 (stereo unspecified)
inactive: inhibition [2] 0% | inhibition [3] -2% | outcome [5] | outcome [6] | outcome [7] | outcome [8]
active: growth inhibition [1] 58% | growth inhibition [4] 99%

CC1(C)CC(=O)c2c(O)cc(OCc3ccncc3)cc2O1
active: inhibition [2] 80% | growth inhibition [4] 92%
inactive: growth inhibition [1] 47% | inhibition [3] -1% | outcome [5] | outcome [6] | outcome [7] | outcome [8]

O=C(Nc1ccccc1Cc1ccccc1)c1ccccc1C(F)(F)F
active: growth inhibition [1] 85% | growth inhibition [4] 99%
inactive: inhibition [2] 0% | inhibition [3] 3% | outcome [5] | outcome [6] | outcome [7] | outcome [8]

Cc1noc(C)c1-c1ccc(C(=C2CCCCCC2)c2ccc(O)cc2)cc1
inactive: inhibition [2] -7% | inhibition [3] 7% | outcome [5] | outcome [6] | outcome [7] | outcome [8]
active: growth inhibition [1] 96% | growth inhibition [4] 100%

C=CCc1ccc(C2CCN(CCCCNC(=O)c3ccc(NC(=O)c4ccc(Cl)cc4)cc3)CC2)cc1
inactive: inhibition [2] 27% | inhibition [3] -5% | outcome [5] | outcome [6] | outcome [7] | outcome [8]
active: growth inhibition [1] 97% | growth inhibition [4] 101%

Cc1cc(C(=O)NCc2ccc(-c3c(C)noc3C)cc2)n(-c2ccccc2)n1
active: growth inhibition [1] 90% | growth inhibition [4] 92%
inactive: inhibition [2] 4% | inhibition [3] 3% | outcome [5] | outcome [6] | outcome [7] | outcome [8]

O=C(Nc1ccc(-c2nc3ccccc3[nH]2)cc1)c1cnc(Cl)c(Cl)c1
inactive: inhibition [2] 11% | inhibition [3] 0% | outcome [5] | outcome [6] | outcome [7] | outcome [8]
active: growth inhibition [1] 95% | growth inhibition [4] 102%

CCOC(=O)N1CCN(CCCNc2c3ccccc3nc3ccccc23)CC1
inactive: growth inhibition [1] 20% | inhibition [2] 5% | inhibition [3] 2% | outcome [5] | outcome [6] | outcome [7] | outcome [8]
active: growth inhibition [4] 90%

CCc1c[nH]c2c(N3CCCC3=O)cc(C(=O)N[C@@H](Cc3ccccc3)[C@H](O)CNC(C)(C)c3cccc(C(F)(F)F)c3)cc12
active: growth inhibition [1] 99% | growth inhibition [4] 98%
inactive: inhibition [2] 10% | inhibition [3] 1% | outcome [5] | outcome [6] | outcome [7] | outcome [8]

COc1cc2nc(NCCc3ccccc3)nc(NCc3ccc(C#N)cc3)c2cc1OC
active: growth inhibition [1] 100% | inhibition [2] 52% | growth inhibition [4] 100%
inactive: inhibition [3] 0% | outcome [5] | outcome [6] | outcome [7] | outcome [8]

Cc1cc(N[C@@H](Cc2ccccc2)C(=O)Nc2ccccc2)nc(NCCc2ccccc2)n1
inactive: inhibition [2] 8% | inhibition [3] 3% | outcome [5] | outcome [6] | outcome [7] | outcome [8]
active: growth inhibition [1] 87% | growth inhibition [4] 101%

Cc1ccc(C(NC(=O)Cc2ccccc2)c2ccc3cccnc3c2O)cc1 (stereo unspecified)
active: growth inhibition [1] 77% | growth inhibition [4] 94%
inactive: inhibition [2] 47% | inhibition [3] 6% | outcome [5] | outcome [6] | outcome [7] | outcome [8]

CCCCN(CCCC)CCCCCCNc1c2ccccc2nc2ccccc12
inactive: inhibition [2] 49% | inhibition [3] 7% | outcome [5] | outcome [6] | outcome [7] | outcome [8]
active: growth inhibition [1] 87% | growth inhibition [4] 95%

COc1cccc(C(=O)Nc2sc3c(c2C(N)=O)CCCC3)c1OC
inactive: growth inhibition [1] 8% | inhibition [2] 6% | inhibition [3] -2% | outcome [5] | outcome [6] | outcome [7] | outcome [8]
active: growth inhibition [4] 99%

CC1(C)N=C(N)N=C(N)N1OCCCNC(=O)c1ccc(C(=O)NCCCON2C(N)=NC(N)=NC2(C)C)cc1
active: growth inhibition [1] 96% | growth inhibition [4] 91%
inactive: inhibition [2] 0% | inhibition [3] 3% | outcome [5] | outcome [6] | outcome [7] | outcome [8]

COc1ccc(S(=O)(=O)Nc2cc(C)cc(Br)c2OC)cc1N1CCN(C(=O)C(Cl)(Cl)Cl)CC1
active: growth inhibition [1] 66% | growth inhibition [4] 91%
inactive: inhibition [2] 9% | inhibition [3] 0% | outcome [5] | outcome [6] | outcome [7] | outcome [8]

Cc1cc(N[C@@H](Cc2ccccc2)C(=O)NCc2cccc(F)c2)nc(NCCc2ccccc2)n1
inactive: inhibition [2] 7% | inhibition [3] 0% | outcome [5] | outcome [6] | outcome [7] | outcome [8]
active: growth inhibition [1] 73% | growth inhibition [4] 101%

CC(C)Cn1cc(C2CCN(CCN3CCC(CNC(=O)c4ccc(-c5ccc(C(F)(F)F)cc5)cc4)CC3)CC2)c2ccccc21
inactive: inhibition [3] 0% | outcome [5] | outcome [6] | outcome [7] | outcome [8]
active: growth inhibition [1] 87% | inhibition [2] 100% | growth inhibition [4] 101%

Cc1ccc(Cn2ncc(N3CCNCC3)c(Cl)c2=O)cc1NC(=O)Nc1ccc(-c2ccccc2)cc1
inactive: growth inhibition [1] 30% | inhibition [3] 6% | outcome [5] | outcome [6] | outcome [7] | outcome [8]
active: inhibition [2] 56% | growth inhibition [4] 90%

Cc1cc(OCC2CCCO2)c2cc(NC(=O)C(=O)Nc3ccc4nc(C)cc(OCC5CCCO5)c4c3)ccc2n1 (stereo unspecified)
active: growth inhibition [4] 96%
inactive: growth inhibition [1] 32% | inhibition [2] 7% | inhibition [3] -4% | outcome [5] | outcome [6] | outcome [7] | outcome [8]

O=C(NC1CCN(Cc2cccc(C(F)(F)F)c2)CC1)c1ccc(-c2cccc(C(F)(F)F)c2)s1
active: growth inhibition [1] 54% | growth inhibition [4] 94%
inactive: inhibition [2] 36% | inhibition [3] -2% | outcome [5] | outcome [6] | outcome [7] | outcome [8]

Cc1cc(NC(=O)CCN2CCN(c3cccc(Cl)c3Cl)CC2)ccc1N1CCN(C(C)C)CC1
active: inhibition [2] 82% | growth inhibition [4] 99%
inactive: growth inhibition [1] 8% | inhibition [3] 7% | outcome [5] | outcome [6] | outcome [7] | outcome [8]

O=C(CCc1ccccc1)N[C@H](Cc1c[nH]c2ccccc12)C(=O)N1CCC(NCc2ccc3c(c2)Cc2ccccc2-3)CC1
active: inhibition [2] 53% | growth inhibition [4] 92%
inactive: growth inhibition [1] 8% | inhibition [3] -6% | outcome [5] | outcome [6] | outcome [7] | outcome [8]

N#Cc1ccc(-c2ccc(C(=O)NCCCCN3CCC(c4cc(Br)c5c(c4OCC(N)=O)CCCC5)CC3)cc2)cc1
active: growth inhibition [1] 89% | growth inhibition [4] 100%
inactive: inhibition [2] 23% | inhibition [3] 6% | outcome [5] | outcome [6] | outcome [7] | outcome [8]

CCn1cc(C=C2Oc3c(ccc(O)c3CN3CCCCC3)C2=O)c2cc(OC)ccc21
inactive: inhibition [2] -9% | inhibition [3] -1% | outcome [5] | outcome [6] | outcome [7] | outcome [8]
active: growth inhibition [1] 99% | growth inhibition [4] 99%

Cc1nn(-c2ccccc2)c2sc(C(=O)N(CCCN(C)C)c3nc(-c4ccccc4)cs3)cc12
inactive: growth inhibition [1] 36% | inhibition [3] -2% | outcome [5] | outcome [6] | outcome [7] | outcome [8]
active: inhibition [2] 99% | growth inhibition [4] 95%

N#Cc1ccccc1C(=O)N(Cc1cncn1Cc1cccc(F)c1)CC1CC1
active: growth inhibition [1] 92% | growth inhibition [4] 101%
inactive: inhibition [2] 0% | inhibition [3] -1% | outcome [5] | outcome [6] | outcome [7] | outcome [8]

Clc1ccc2c(NN=Cc3ccco3)ccnc2c1
active: growth inhibition [1] 96% | growth inhibition [4] 100%
inactive: inhibition [2] 3% | inhibition [3] -4% | outcome [5] | outcome [6] | outcome [7] | outcome [8]

Cc1onc(-c2ccc(Cl)cc2)c1-c1ccnn1S(=O)(=O)c1ccc(Cl)cc1
active: growth inhibition [1] 99% | growth inhibition [4] 101%
inactive: inhibition [2] -3% | inhibition [3] 3% | outcome [5] | outcome [6] | outcome [7] | outcome [8]

CCOC(=O)C(C(=O)OCC)c1nc(C)ns1
inactive: growth inhibition [1] -3% | inhibition [2] 10% | inhibition [3] -3% | outcome [5] | outcome [6] | outcome [7] | outcome [8]
active: growth inhibition [4] 99%

Cc1cccc(CN2CCCC3(CCN(Cc4ccccc4O)C3)C2)c1 (stereo unspecified)
active: growth inhibition [1] 76% | growth inhibition [4] 99%
inactive: inhibition [2] 14% | inhibition [3] -3% | outcome [5] | outcome [6] | outcome [7] | outcome [8]

CCOc1ccc(Nc2ccc3nonc3c2S(=O)(=O)Nc2ccc(OCC)cc2)cc1
active: growth inhibition [1] 93% | growth inhibition [4] 100%
inactive: inhibition [2] 6% | inhibition [3] -2% | outcome [5] | outcome [6] | outcome [7] | outcome [8]

CCOC(=O)C(C#N)NC(=O)C=Cc1ccccc1 (stereo unspecified)
inactive: growth inhibition [1] 9% | inhibition [2] -7% | inhibition [3] 6% | outcome [5] | outcome [6] | outcome [7] | outcome [8]
active: growth inhibition [4] 96%

COc1ccccc1CCCN1C(=O)C(c2ccccc2)(c2ccccc2)N=C1N
active: growth inhibition [1] 99% | growth inhibition [4] 99%
inactive: inhibition [2] 49% | inhibition [3] -3% | outcome [5] | outcome [6] | outcome [7] | outcome [8]

COc1c(F)ccc2ncc(Cl)c(CCN3CCC(NCc4ccc5c(n4)NC(=O)CS5)CC3)c12
inactive: growth inhibition [1] 29% | inhibition [2] 30% | inhibition [3] 2% | outcome [5] | outcome [6] | outcome [7] | outcome [8]
active: growth inhibition [4] 98%
